Results filed as inconclusive are left out. The source made the active and inactive calls. Rule for the calls: active = hit-call score of the fitted dose curve at least 0.9, where 1 is the maximum; inconclusive = response in the unintended direction; inactive = score below 0.9.
target: human Acetylcholinesterase (AChE), ACHE (gene 43) (UniProt P22303); test: NVS_ENZ_hAChE: NovaScreen (NVS) Enzymatic Assay for human Acetylcholinesterase (AChE) (AID 2283129)
Method: NVS_ENZ_hAChE is a biochemical, single-readout assay that uses extracted gene-proteins in a cell-free assay. Measurements were taken 0.33 hour after chemical dosing in a 96-well plate.NVS_ENZ_hAChE is one of one assay component(s) measured or calculated from the NVS_ENZ_hAChE assay. It is designed to make measurements of enzyme activity, a form of enzyme reporter, as detected with absorbance signals by Colorimetric technology.Data from the assay component NVS_ENZ_hAChE was analyzed into 1 assay endpoint. This assay endpoint, NVS_ENZ_hAChE, was analyzed in the positive analysis fitting direction relative to DMSO as the negative control and baseline of activity. Using a type of enzyme reporter, loss-of-signal activity can be used to understand changes in the enzymatic activity as they relate to the gene ACHE. Furthermore, this assay endpoint can be referred to as a primary readout, because this assay has produced multiple assay endpoints where this one serves a enzymatic activity function. To generalize the intended target to other relatable targets, this assay endpoint is annotated to the esterase intended target family, where the subfamily is acetylcholinesterase.
Binding assays used specific radioligands (tritiated, iodinated) with non-radioactive competitive displacement ligands in agonist or antagonist protocols (as indicated) and various reference compounds and inhibitors to titrate specific binding to receptors and transporters. Most enzyme assays (CYPs, kinases, phosphatases, proteases, HDACs) used recombinant protein and specific substrates (fluorescence mostly, some colorimetric and radioactive) and inhibitors, followed by a biochemical separation of substrate and product. All assays for the biochemical HTS were initially run in duplicate at a single concentration (10 uM for CYP450 assays and 25 uM for all others). […] Each assay was run with positive and negative controls, and concurrent controls on every plate. The follow-up (secondary) screen tested active chemical-pairs in concentration series, as well as a few additional assays not tested in the primary screen, some selected negative inactives, and several cases re-run in the concentration series for confirmatory purposes.

human Acetylcholinesterase (AChE), ACHE (gene 43), sequence (P22303 whole entry, looked up): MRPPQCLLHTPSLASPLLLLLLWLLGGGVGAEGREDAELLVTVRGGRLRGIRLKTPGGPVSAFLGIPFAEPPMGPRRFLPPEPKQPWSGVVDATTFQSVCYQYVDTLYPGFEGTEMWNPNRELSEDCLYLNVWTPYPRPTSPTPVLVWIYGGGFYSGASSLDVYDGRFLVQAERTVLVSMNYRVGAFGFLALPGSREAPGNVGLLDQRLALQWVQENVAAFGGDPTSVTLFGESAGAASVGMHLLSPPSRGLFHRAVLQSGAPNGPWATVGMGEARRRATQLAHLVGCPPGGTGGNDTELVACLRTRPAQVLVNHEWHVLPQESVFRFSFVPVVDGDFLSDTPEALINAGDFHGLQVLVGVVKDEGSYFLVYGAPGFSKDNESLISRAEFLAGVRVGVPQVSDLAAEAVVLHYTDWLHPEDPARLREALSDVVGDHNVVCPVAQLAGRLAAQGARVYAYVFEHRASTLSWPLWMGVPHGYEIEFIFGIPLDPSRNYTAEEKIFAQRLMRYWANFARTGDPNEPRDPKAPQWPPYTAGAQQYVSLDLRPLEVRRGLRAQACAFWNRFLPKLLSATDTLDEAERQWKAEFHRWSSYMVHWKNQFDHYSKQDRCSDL

Compound	AC50	outcome
CNC(=O)Oc1cccc2ccccc12	25 µM (active)	–
N#Cc1c[nH]cc1-c1cccc2c1OC(F)(F)O2	–	inactive
CCNC(=O)NC(=O)C(C#N)=NOC	–	inactive
N#CN=C1SCCN1Cc1ccc(Cl)nc1	19.6 µM (active)	–
CCC(C)n1c(=O)[nH]c(C)c(Br)c1=O (stereo not drawn)	–	inactive
CC1(C)CON(Cc2ccccc2Cl)C1=O	–	inactive

target: human Caspase 2 (CASP2), CASP2 (gene 835) (UniProt P42575); test: NVS_ENZ_hCASP2: NovaScreen (NVS) Enzymatic Assay for human Caspase 2 (CASP2) (AID 2283135)
Sequence (P42575 whole entry, looked up): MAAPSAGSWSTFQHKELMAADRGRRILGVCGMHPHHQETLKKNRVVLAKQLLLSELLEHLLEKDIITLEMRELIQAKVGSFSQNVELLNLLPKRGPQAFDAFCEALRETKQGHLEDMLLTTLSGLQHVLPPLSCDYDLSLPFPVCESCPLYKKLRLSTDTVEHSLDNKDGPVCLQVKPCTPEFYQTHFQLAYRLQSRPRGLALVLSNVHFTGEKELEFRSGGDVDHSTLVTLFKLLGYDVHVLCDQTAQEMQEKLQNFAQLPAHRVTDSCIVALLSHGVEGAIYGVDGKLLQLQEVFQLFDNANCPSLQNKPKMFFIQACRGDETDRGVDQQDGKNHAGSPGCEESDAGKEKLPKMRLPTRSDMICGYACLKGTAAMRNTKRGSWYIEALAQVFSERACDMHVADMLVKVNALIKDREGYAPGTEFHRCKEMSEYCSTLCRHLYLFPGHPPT
Summary of the method: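 E. coli-expressed enzyme in a cell-free protease assay, fluorescence read 1 h after dosing. Compounds at 25 uM in duplicate, with concentration-response up to 50 uM for hits; loss of signal against DMSO baseline.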

Compound	outcome
CN/C(=N\[N+](=O)[O-])NCc1cnc(Cl)s1	inactive
CCNC(=O)NC(=O)C(C#N)=NOC	inactive
O=C1C2CC=CCC2C(=O)N1SC(Cl)(Cl)Cl (stereo not drawn)	inactive

target: human AKT serine/threonine Kinase 1 (AKT1), AKT1 (gene 207) (UniProt P31749); test: NVS_ENZ_hAKT1: NovaScreen (NVS) Enzymatic Assay for human AKT serine/threonine Kinase 1 (AKT1) (AID 2283138)
Sequence (P31749 whole entry, looked up): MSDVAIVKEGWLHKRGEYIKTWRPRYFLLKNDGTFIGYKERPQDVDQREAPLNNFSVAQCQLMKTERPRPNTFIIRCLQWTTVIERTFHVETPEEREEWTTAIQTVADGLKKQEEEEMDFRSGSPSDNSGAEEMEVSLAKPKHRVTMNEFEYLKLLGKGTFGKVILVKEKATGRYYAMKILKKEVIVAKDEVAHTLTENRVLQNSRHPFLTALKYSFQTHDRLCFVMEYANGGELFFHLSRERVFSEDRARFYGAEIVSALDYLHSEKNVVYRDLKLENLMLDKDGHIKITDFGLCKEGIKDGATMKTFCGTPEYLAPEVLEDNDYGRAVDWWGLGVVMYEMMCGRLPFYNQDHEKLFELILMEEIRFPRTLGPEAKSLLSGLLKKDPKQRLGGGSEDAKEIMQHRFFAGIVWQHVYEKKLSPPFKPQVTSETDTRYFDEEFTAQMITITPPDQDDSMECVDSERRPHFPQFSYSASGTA
Summary of the method: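 Signal loss relative to DMSO, measured by fluorescence after electrophoretic separation of substrate and product, indicates inhibition of recombinant enzyme. Readings at 1 h; screening at 25 uM, follow-up curves up to 50 uM.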

Compound	outcome
Nc1c(Cl)c(Cl)nc(C(=O)O)c1Cl	inactive
CCOc1nc(F)cc2nc(S(=O)(=O)Nc3c(Cl)cccc3Cl)nn12	inactive
O=c1n(Cl)c(=O)n(Cl)c(=O)n1Cl	inactive
N#Cc1c(Cl)cccc1Cl	inactive

Reference: PubChem BioAssay (EPA / NIEHS)
